{
  "source": "ChEMBL document CHEMBL3988442",
  "about": "“University of Dundee, Small-Polar-MMV Screening Library” (2021)",
  "note": "Among all 69,000 compounds or so, about 950 (1.4%) showed an effect of 50% or more. Many of the other results were omitted from the sample, so strong results are more common in it than they were.",
  "data": [
    {"system": "Mycobacterium tuberculosis", "experiment": "Cornell M. t heat shock assay; also: in the data most compounds retested in dose-response had high values", "format": "functional, organism-based", "parameters": "dose or concentration left out as unconfirmed", "units": {"Percent Effect": "%"}, "values": [
      {"smiles": "O=C(O)C(F)(F)F.O=C(O)C(F)(F)F.c1cncc(C2COC3(CCN(Cc4nccs4)CC3)C2)c1", "note": "(stereo not given)", "Percent Effect": -9.404},
      {"smiles": "Cc1cccc(CN2C(=O)CCC23CCNCC3)n1.O=C(O)C(F)(F)F.O=C(O)C(F)(F)F", "Percent Effect": -5.538},
      {"smiles": "O=C(NC1CC1)[C@H]1C[C@@H]2CCN(CCc3ccccc3)C[C@H]2O1.O=C(O)C(F)(F)F", "Percent Effect": -1.701},
      {"smiles": "O=C(O)C(F)(F)F.O=C(O)C(F)(F)F.O=C1N(c2cncnc2)CCC12CCCN(Cc1cccnc1)C2", "note": "(stereo not given)", "Percent Effect": -18.13},
      {"smiles": "CCC(CO)N(Cc1ccccn1)C(=O)c1ccc(=O)[nH]c1", "note": "(stereo not given)", "Percent Effect": 1.592},
      {"smiles": "CN1CCCC(c2n[nH]c3ncccc23)C1", "note": "(stereo not given)", "Percent Effect": -10.45},
      {"smiles": "Cn1ccnc1CN1CCC2(CC1)CCN(c1ccccc1)C2=O.O=C(O)C(F)(F)F", "Percent Effect": 8.178},
      {"smiles": "CCc1ccc(CN2Cc3nccn3CC(Cn3cncn3)C2)o1.O=C(O)C(F)(F)F", "note": "(stereo not given)", "Percent Effect": 0.4246},
      {"smiles": "CC(C)(C(=O)NCC(N)=O)c1ccccc1F", "Percent Effect": 8.109},
      {"smiles": "Cc1nc(CN2CCOCC3(CCN(c4cnccn4)CC3)C2)cs1.O=C(O)C(F)(F)F", "Percent Effect": -3.315},
      {"smiles": "O=C(NCC1CC1)Nc1cnc2cc(Cl)ccc2c1O", "Percent Effect": -11.98},
      {"smiles": "CC(C)CN1CCN(C(=O)CCn2cccn2)CC1", "Percent Effect": 37.09},
      {"smiles": "Nc1ncccc1CN1C[C@@H]2CC[C@H](C1)N(CC1CC1)C2=O", "Percent Effect": -11.72},
      {"smiles": "Cc1oc(-c2nc(C#N)c(NC3CC3)o2)cc1S(=O)(=O)N1CCCC1", "Percent Effect": -1.847},
      {"smiles": "CC(C)NC(=O)N1Cc2nccn2CC(COc2cccnc2)C1.O=C(O)C(F)(F)F", "note": "(stereo not given)", "Percent Effect": -13.64},
      {"smiles": "C[C@@H]1CN(CCc2ccccc2)C[C@]12CCN(CC(=O)N(C)C)C2=O.O=C(O)C(F)(F)F", "Percent Effect": 2.052},
      {"smiles": "N#Cc1ccc(C(=O)N2CC[C@H]3[C@H]2CCN3CC2CCOCC2)cc1.O=C(O)C(F)(F)F", "Percent Effect": -36.11},
      {"smiles": "Cc1cc(NCc2cccc(C#N)c2)ccc1C(N)=O", "Percent Effect": -8.044},
      {"smiles": "O=C(O)C(F)(F)F.O=C(O)C(F)(F)F.c1cc(CO[C@@H]2CC[C@H]3[C@H]2OCCN3Cc2ccoc2)ccn1", "Percent Effect": -10.25},
      {"smiles": "Cc1ccc(CNCc2cccc3cccnc23)c(OC2CCOC2)c1", "note": "(stereo not given)", "Percent Effect": 87.35},
      {"smiles": "Cc1nc(CNC2CCCN(c3cccnn3)C2)no1", "note": "(stereo not given)", "Percent Effect": -18.97},
      {"smiles": "Cc1noc(C(C)Nc2ccc(N3CCOCC3)cc2C)n1", "note": "(stereo not given)", "Percent Effect": 41.84},
      {"smiles": "Fc1cnc(N2CCCn3cnc(COc4cccnc4)c3C2)nc1.O=C(O)C(F)(F)F", "Percent Effect": 9.371},
      {"smiles": "Clc1ccc(Cc2nc(CNCCn3cccn3)cs2)cc1", "Percent Effect": 102.1},
      {"smiles": "Cl.Cl.O=C(N[C@@H]1CN[C@H]2CCCO[C@H]21)c1cccnc1", "Percent Effect": -32.33},
      {"smiles": "NCC(c1ccc(Cl)cc1)N1CCc2sccc2C1", "note": "(stereo not given)", "Percent Effect": 22.77},
      {"smiles": "Cc1nc(CN2CCCC2c2noc(C3CC3)n2)nc2ccccc12", "note": "(stereo not given)", "Percent Effect": 27.9},
      {"smiles": "CC(c1cc(F)ccc1F)N(C)CCS(=O)(=O)CCC(N)=O", "note": "(stereo not given)", "Percent Effect": 49.2},
      {"smiles": "COCCN1CCCn2c(nc(Cn3cncn3)cc2=O)C1.O=C(O)C(F)(F)F", "Percent Effect": 17.08},
      {"smiles": "CC(C)n1c2ccccc2c2c1cc(C(=O)O)n2C(=O)N(C)C", "Percent Effect": 64.45},
      {"smiles": "Cc1noc(NC(=O)CCNC(=O)c2ccc(Br)cc2)n1", "Percent Effect": -35.97},
      {"smiles": "O=C1NCCCCC1NC(=O)N1CCCc2cc(F)ccc21", "note": "(stereo not given)", "Percent Effect": -1.562},
      {"smiles": "OCC1N(Cc2ccc(F)cc2)[C@H]2CC[C@]1(O)CC2", "note": "(stereo not given in full)", "Percent Effect": 36.63},
      {"smiles": "Cn1cc(CNC2CCCOc3c2ccc2ccccc32)cn1", "note": "(stereo not given)", "Percent Effect": 11.28},
      {"smiles": "COC[C@H]1CCCN1c1nccc(-c2cnn(-c3ccccc3C)c2)n1", "Percent Effect": 57.5},
      {"smiles": "O=C(NCC1CC1)C1CN(Cc2ccncc2)Cc2ccnn2C1.O=C(O)C(F)(F)F.O=C(O)C(F)(F)F.O=C(O)C(F)(F)F", "note": "(stereo not given)", "Percent Effect": -17.14},
      {"smiles": "COCCNS(=O)(=O)c1ccc2c(c1)CCN(C(=O)c1cncn1C)C2", "Percent Effect": 91.56},
      {"smiles": "CC(O)CN1CC(C)(C)CN(C(=O)CCc2ccccc2)CC1=O", "note": "(stereo not given)", "Percent Effect": 50.7},
      {"smiles": "Cc1nc(CNCC2CN(C)CCO2)cs1", "note": "(stereo not given)", "Percent Effect": -7.018},
      {"smiles": "CN(C)C(=O)CN1CCOCC2(C1)CN(c1ncccn1)CCO2.O=C(O)C(F)(F)F", "note": "(stereo not given)", "Percent Effect": -21.69},
      {"smiles": "COc1ccc(CN(Cc2cccnc2)CC2CCCO2)c(OC)c1.O=C(O)CC(O)(CC(=O)O)C(=O)O", "note": "(stereo not given)", "Percent Effect": 5.923},
      {"smiles": "CN1CCN([C@@H]2CCN(CC3=Cc4cc(Cl)ccc4OC3)C[C@H]2O)CC1", "Percent Effect": -1.479},
      {"smiles": "Cl.O=C(c1ccccc1)N1CCC2(CC1)CNc1c(F)cccc12", "Percent Effect": 9.544},
      {"smiles": "O=C(Nc1ccccc1)N1C[C@H]2C[C@H](C(=O)N3CCCC3)[C@@H](C1)O2", "Percent Effect": -25.79},
      {"smiles": "Cc1cc(C)cc(CNC(C)c2c(C)nn(C)c2C)c1", "note": "(stereo not given)", "Percent Effect": -33.33},
      {"smiles": "CCc1ncnc2c1CCN(C(=O)c1ccccn1)CC2.O=C(O)C(F)(F)F", "Percent Effect": -22.3},
      {"smiles": "Nc1ncc(-c2ccc(NC(=O)[C@@H]3CCCCN3)cc2)cn1", "Percent Effect": -9.095},
      {"smiles": "Cc1cc(C[C@@H]2COC[C@H]2NCc2ccc(Cl)c(Cl)c2)on1.O=C(O)CC(O)(CC(=O)O)C(=O)O", "Percent Effect": -20.39},
      {"smiles": "COc1ccc(-c2nc(CN3CCc4c(ncn4C)C3)cs2)cc1", "Percent Effect": 174},
      {"smiles": "CCS(=O)(=O)N1CC(=O)N(CCOc2ccccc2)CC(O)C1", "note": "(stereo not given)", "Percent Effect": -13.04},
      {"smiles": "Cc1ccc(CN2CCOC3(CCN(CC4CCOC4)CC3)C2)cc1.O=C(O)C(F)(F)F.O=C(O)C(F)(F)F", "note": "(stereo not given)", "Percent Effect": 35.27},
      {"smiles": "Nc1cc(CCC2CN(Cc3ccc4cc[nH]c4c3)CCO2)ccn1", "note": "(stereo not given)", "Percent Effect": -29.21},
      {"smiles": "O=C(O)C(F)(F)F.c1cncc(N2CC[C@@H]3CN(CC4CC4)C[C@@H]3C2)c1", "Percent Effect": -51.37},
      {"smiles": "Cc1cccc(C(=O)N2CCN(c3ccccc3F)CC2)n1", "Percent Effect": -5.532},
      {"smiles": "Cc1nnc(NCc2ccccc2F)c(C#N)c1C", "Percent Effect": 88.29},
      {"smiles": "CCc1c(C)nc(-n2nc(C3CC3)cc2NC(C)=O)[nH]c1=O", "Percent Effect": -4.817},
      {"smiles": "COc1cc2cc(C)c(SCCN3CCCCC3)nc2cc1OC.Cl", "Percent Effect": 8.064},
      {"smiles": "CC(C)CN1C[C@@H]2CN(C(=O)c3cccn3C)C[C@@H]2C1=O", "Percent Effect": 1.08},
      {"smiles": "O=C(CN1CCOC(Cn2cccn2)C1)NCc1cccs1", "note": "(stereo not given)", "Percent Effect": -0.5047},
      {"smiles": "CC(=O)c1ccc(NC(=O)NCc2cccc(N(C)C)n2)cc1C", "Percent Effect": 63.04},
      {"smiles": "Cc1cccc(CN2CCc3nnc(Cn4cccc4)n3CC2)n1.O=C(O)C(F)(F)F", "Percent Effect": -14.44},
      {"smiles": "Cc1nnc(N2CC[C@H]3C[C@H](C(=O)N(C)C)O[C@@H]3C2)s1.O=C(O)C(F)(F)F", "Percent Effect": 7.027},
      {"smiles": "O=C(Nc1ccccn1)c1csc(NC2CCCC2)n1", "Percent Effect": 105.9},
      {"smiles": "CCC(C)N1Cc2c(C(=O)N3CCOCC3)nn(C)c2C1.O=C(O)C(F)(F)F", "note": "(stereo not given)", "Percent Effect": -5.344},
      {"smiles": "CN(Cc1cncnc1)[C@@H]1CN(C(=O)C2CC2)[C@@H]2CCCO[C@H]12.O=C(O)C(F)(F)F", "Percent Effect": 8.478},
      {"smiles": "CN1C[C@@H]2CN(C(=O)C3CC=CC3)C[C@@H]2C1=O", "Percent Effect": -1.029},
      {"smiles": "O=C(c1ccoc1)N1CC[C@H]2C[C@@H](c3nnc(C4CC4)o3)O[C@@H]2C1", "Percent Effect": 19.79},
      {"smiles": "COc1cc(C(=O)Nc2nc(C)no2)ccc1C", "Percent Effect": 106.9},
      {"smiles": "CCN1CCN(CCCNC(=O)c2cc3ccc(C)cc3nc2C)CC1", "Percent Effect": -11.33},
      {"smiles": "Cc1noc(C)c1C(=O)N[C@@H]1CCC[C@@H](Oc2ccccc2)[C@@H]1O", "Percent Effect": 10.41},
      {"smiles": "O=C(O)C(F)(F)F.O=C1CO[C@@H]2CN(CC3CCOCC3)C[C@H]2N1CC1CC1", "Percent Effect": -5.405},
      {"smiles": "CNC(=O)[C@@H]1[C@@H](OC(=O)Nc2ccccc2)C(=O)N(C)C12CCNCC2", "Percent Effect": 60.88},
      {"smiles": "Cn1cc(CN2CCC3(CCCN3Cc3cccnc3)CC2)cn1.O=C(O)C(F)(F)F.O=C(O)C(F)(F)F.O=C(O)C(F)(F)F", "Percent Effect": -39.86},
      {"smiles": "O=C(NCC1CC1)C12CC(CN1Cc1nccs1)C2", "Percent Effect": 54.2},
      {"smiles": "Fc1cccc(Nc2nc(N3CCCC3)nc3c2CNCC3)c1", "Percent Effect": 102.4},
      {"smiles": "O=C1NCCCc2[nH]c(Cc3cccc(Cl)c3)nc21", "Percent Effect": 2.952},
      {"smiles": "CN(C)c1nc2c(c(N3CCc4ccccc4C3)n1)CCNC2", "Percent Effect": 101.7},
      {"smiles": "Cc1nc(CN(C)C2CCN(Cc3ccno3)C2)no1", "note": "(stereo not given)", "Percent Effect": -9.493},
      {"smiles": "O=C(c1cnc(-c2noc3cc(N4CCCC4)ccc23)s1)N1CCCC1", "Percent Effect": -6.808},
      {"smiles": "Cc1nc(CN(C)C2CCN(Cc3nc4ccccc4n3C)C2)no1", "note": "(stereo not given)", "Percent Effect": 69.83},
      {"smiles": "CCn1nc(C)c(CN(CCCN(C)C)Cc2ccccn2)c1C", "Percent Effect": -9.336},
      {"smiles": "CC(C)NC(=O)Nc1ccc2c(c1)ncn2CC(=O)NCCN(C)C", "Percent Effect": -0.1313},
      {"smiles": "CCCc1cc(NCCn2cccn2)n2nccc2n1", "Percent Effect": 70.39},
      {"smiles": "Cc1nc(C2CN(Cc3scnc3C)CCO2)cc(N(C)C)n1", "note": "(stereo not given)", "Percent Effect": -20.95},
      {"smiles": "CN(CCCc1cc(-c2ccc(F)cc2)n(C)n1)CC(=O)NC(N)=O", "Percent Effect": 24.77},
      {"smiles": "CC(C)c1cc(NCC(C)N2CCCC2)n2nccc2n1", "note": "(stereo not given)", "Percent Effect": 19.07},
      {"smiles": "CN(C)C(=O)CN1CCCC2(CCN(c3ccsc3)C2=O)C1.O=C(O)C(F)(F)F", "note": "(stereo not given)", "Percent Effect": -10.79},
      {"smiles": "Cc1ccc(CCN2CCC(N(C)Cc3noc(C4CC4)n3)C2)cc1", "note": "(stereo not given)", "Percent Effect": 83.22},
      {"smiles": "CNc1ncc2c(n1)CN(Cc1ccc(Cl)cc1)C2=O", "Percent Effect": -7.307},
      {"smiles": "CS(=O)(=O)NC[C@@H]1OC[C@H]2CN(Cc3ccsc3)CC[C@H]21.O=C(O)C(F)(F)F", "Percent Effect": -25.96}
    ]}
  ]
}
